# Columns and labels:
# Assay in all cases: DAPPL (digital affinity profiling via proximity ligation, sequencing); 10 mM Tris-HCl pH 7.5, 50 mM NaCl, 1 mM DTT, 4% glycerol, room temperature, 30 min; GST-TFs on glutathione beads, 16-mer random dsDNA library, 0.1% formaldehyde crosslink after washing; high values mean tight binding
# Conditions in all cases: protein: recombinant; tags: N-terminal GST; dsDNA, one strand shown
# ETV1 = ETV1 (Homo sapiens, UniProt P50549 1-477)
# How it was run: (§1)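 A tag-only sample was pooled with DNA-barcoded human transcription factors that had been expressed in yeast as GST fusions and captured on glutathione beads. The pools were incubated for 30 min at room temperature with 200 nmole of a random double-stranded 16-mer DNA library in Tris/NaCl/DTT/glycerol buffer, then washed, crosslinked with 0.1% formaldehyde, proximity-ligated (BsaI/T4 ligase, 1 h, 37 °C), PCR-amplified and sequenced on an Illumina NextSeq500. Binding signal is each hexamer's read frequency for a factor divided by its frequency for the tag-only sample.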
# ERF = molecular target: T1, ERF (Homo sapiens, UniProt P50548 1-548)
# T1 sequence: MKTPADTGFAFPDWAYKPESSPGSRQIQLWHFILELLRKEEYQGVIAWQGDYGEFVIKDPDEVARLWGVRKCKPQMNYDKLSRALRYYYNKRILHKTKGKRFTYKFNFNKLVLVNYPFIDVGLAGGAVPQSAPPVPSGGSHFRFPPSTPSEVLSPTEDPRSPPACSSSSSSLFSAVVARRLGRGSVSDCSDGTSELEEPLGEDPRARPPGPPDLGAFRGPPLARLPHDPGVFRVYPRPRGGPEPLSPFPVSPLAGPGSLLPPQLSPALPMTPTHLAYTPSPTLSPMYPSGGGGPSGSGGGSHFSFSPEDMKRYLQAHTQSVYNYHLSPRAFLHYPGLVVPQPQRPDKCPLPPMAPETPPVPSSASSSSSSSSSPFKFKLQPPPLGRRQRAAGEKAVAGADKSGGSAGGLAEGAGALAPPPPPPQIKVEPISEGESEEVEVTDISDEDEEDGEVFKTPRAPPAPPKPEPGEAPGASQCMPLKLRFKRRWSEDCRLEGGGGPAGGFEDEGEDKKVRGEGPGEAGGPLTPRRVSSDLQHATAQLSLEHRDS
# How it was run: as §1
# ETV3L = molecular target: T2, ETV3L (Homo sapiens, UniProt Q6ZN32 1-361)
# T2 sequence: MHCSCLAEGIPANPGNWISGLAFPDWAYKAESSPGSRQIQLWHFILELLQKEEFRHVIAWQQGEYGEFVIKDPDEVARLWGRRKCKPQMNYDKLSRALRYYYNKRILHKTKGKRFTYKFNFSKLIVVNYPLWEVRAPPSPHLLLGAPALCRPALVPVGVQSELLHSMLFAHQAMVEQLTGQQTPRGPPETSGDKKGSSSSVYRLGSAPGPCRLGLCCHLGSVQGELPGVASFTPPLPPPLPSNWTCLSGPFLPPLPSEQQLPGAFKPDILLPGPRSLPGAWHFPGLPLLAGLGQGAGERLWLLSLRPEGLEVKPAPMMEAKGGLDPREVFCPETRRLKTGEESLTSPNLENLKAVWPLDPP
# How it was run: as §1
# ETS2 = molecular target: T3, ETS2 (Homo sapiens, UniProt P15036 1-469)
# T3 sequence: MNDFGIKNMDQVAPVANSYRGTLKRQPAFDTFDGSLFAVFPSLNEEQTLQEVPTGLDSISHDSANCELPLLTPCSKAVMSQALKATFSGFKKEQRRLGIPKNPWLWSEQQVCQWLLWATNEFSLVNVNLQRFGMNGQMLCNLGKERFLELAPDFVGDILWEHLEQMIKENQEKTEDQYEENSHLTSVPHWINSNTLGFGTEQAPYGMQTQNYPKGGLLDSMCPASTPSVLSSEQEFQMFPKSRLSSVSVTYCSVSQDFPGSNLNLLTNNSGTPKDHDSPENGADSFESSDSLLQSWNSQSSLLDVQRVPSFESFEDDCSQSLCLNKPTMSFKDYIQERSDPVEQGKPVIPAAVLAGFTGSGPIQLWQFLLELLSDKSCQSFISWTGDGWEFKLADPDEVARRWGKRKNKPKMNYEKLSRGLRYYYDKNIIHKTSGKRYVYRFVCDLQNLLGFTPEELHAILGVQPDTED
# How it was run: as §1
# SPDEF = molecular target: T4, SPDEF (Homo sapiens, UniProt O95238 1-335)
# T4 sequence: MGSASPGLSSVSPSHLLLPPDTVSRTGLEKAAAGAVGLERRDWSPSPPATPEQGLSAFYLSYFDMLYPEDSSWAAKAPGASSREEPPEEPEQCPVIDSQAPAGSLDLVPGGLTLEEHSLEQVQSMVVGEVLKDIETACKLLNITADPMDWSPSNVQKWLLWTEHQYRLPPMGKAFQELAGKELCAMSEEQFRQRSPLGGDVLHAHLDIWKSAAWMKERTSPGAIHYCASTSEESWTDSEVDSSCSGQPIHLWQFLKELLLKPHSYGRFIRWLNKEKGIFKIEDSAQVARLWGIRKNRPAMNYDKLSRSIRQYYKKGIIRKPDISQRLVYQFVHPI
# How it was run: as §1
# ETV7 = molecular target: T5, ETV7 (Homo sapiens, UniProt Q9Y603 1-341)
# T5 sequence: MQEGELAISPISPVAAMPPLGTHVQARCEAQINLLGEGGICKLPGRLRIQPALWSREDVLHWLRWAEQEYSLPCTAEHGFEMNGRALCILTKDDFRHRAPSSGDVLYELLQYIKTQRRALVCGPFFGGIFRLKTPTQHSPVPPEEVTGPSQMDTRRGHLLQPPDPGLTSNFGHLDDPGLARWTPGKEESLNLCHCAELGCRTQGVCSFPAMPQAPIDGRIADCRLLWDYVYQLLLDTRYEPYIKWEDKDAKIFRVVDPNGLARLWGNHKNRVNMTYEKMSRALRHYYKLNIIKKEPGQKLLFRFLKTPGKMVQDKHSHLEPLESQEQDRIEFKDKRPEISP
# How it was run: as §1
# ELF5 = molecular target: T6, ELF5 (Homo sapiens, UniProt Q9UKW6-2 1-255)
# T6 sequence: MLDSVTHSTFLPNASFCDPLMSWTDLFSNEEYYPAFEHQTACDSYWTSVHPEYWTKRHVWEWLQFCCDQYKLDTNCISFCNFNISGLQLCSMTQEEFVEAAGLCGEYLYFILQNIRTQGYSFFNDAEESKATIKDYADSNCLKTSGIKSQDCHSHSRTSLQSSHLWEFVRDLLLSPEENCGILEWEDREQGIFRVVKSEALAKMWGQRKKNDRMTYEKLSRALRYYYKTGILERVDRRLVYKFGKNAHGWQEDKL
# How it was run: as §1
# ETV3 = molecular target: T7, ETV3 (Homo sapiens, UniProt P41162-2 1-143)
# T7 sequence: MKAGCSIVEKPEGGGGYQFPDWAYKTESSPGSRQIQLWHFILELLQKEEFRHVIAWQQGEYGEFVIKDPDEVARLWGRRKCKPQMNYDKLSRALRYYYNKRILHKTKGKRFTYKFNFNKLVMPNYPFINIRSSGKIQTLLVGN
# How it was run: as §1
# ETV6 = ETV6 (Homo sapiens, UniProt P41212 1-452)
# How it was run: as §1
# Chain of ETV6 (P41212 whole entry): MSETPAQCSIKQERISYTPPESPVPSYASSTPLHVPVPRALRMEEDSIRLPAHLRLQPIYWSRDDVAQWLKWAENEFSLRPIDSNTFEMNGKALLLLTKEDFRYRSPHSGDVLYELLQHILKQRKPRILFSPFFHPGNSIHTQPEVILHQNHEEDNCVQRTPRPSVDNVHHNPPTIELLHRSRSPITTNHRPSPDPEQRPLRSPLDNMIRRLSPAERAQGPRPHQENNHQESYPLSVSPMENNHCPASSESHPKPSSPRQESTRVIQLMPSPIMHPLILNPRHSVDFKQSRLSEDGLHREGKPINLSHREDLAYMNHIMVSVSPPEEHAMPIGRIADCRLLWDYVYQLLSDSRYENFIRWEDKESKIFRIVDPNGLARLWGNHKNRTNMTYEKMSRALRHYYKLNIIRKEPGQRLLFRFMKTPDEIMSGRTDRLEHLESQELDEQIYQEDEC
# Chain of ETV1 (P50549 whole entry, the tested form may be a part): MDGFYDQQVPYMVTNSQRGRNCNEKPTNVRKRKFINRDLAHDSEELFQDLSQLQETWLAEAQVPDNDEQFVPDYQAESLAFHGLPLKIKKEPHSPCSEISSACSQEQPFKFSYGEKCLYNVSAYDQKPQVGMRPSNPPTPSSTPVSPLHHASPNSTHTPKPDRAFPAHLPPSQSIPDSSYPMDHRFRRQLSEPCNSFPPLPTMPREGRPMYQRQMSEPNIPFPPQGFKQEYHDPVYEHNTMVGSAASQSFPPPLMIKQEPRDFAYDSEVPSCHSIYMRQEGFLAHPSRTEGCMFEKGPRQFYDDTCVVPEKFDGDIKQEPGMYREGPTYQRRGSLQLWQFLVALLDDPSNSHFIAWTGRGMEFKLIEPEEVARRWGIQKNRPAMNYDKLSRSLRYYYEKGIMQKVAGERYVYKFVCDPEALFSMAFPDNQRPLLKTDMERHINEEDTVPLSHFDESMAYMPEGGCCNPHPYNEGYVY
sequence,measurement,setting,value
TTGCTC,binding signal,ETV1,"1.21 fold enrichment (6-mer frequency, TF over GST control)"
same,binding signal,ERF,"1.44 fold enrichment (6-mer frequency, TF over GST control)"
same,binding signal,ETV3L,"1.28 fold enrichment (6-mer frequency, TF over GST control)"
same,binding signal,ETS2,"1.33 fold enrichment (6-mer frequency, TF over GST control)"
same,binding signal,SPDEF,"1.2 fold enrichment (6-mer frequency, TF over GST control)"
same,binding signal,ETV7,"1.59 fold enrichment (6-mer frequency, TF over GST control)"
same,binding signal,ELF5,"1.18 fold enrichment (6-mer frequency, TF over GST control)"
same,binding signal,ETV3,"1.2 fold enrichment (6-mer frequency, TF over GST control)"
same,binding signal,ETV6,"1.22 fold enrichment (6-mer frequency, TF over GST control)"

# Reference: PMC7862700, “An all-to-all approach to the identification of sequence-specific readers for epigenetic DNA modifications on cytosine”
